The campaign covered roughly 320,000 compounds. About 1,000 (0.31%) were called active.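 Rule for the calls: active = activation above the mean of all tested compounds plus 3 SD, cutoff set per screening run (cut at about 20% in these data); inactive = the rest.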 The entries come from a sample that favours actives as a whole.

Oxytocin receptor (Homo sapiens), sequence (P30559 whole entry, looked up): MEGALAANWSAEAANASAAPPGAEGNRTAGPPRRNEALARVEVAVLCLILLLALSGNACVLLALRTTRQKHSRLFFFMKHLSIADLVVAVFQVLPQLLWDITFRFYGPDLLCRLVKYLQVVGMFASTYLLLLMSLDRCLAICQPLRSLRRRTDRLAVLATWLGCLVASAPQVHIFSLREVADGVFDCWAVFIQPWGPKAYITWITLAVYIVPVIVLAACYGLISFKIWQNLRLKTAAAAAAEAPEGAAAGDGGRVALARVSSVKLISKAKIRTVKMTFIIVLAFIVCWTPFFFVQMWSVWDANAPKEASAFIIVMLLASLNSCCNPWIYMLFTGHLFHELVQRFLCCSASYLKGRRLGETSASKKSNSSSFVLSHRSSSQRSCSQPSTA

The test addresses Oxytocin receptor (Homo sapiens) (UniProt P30559). The test is described as follows: human OXTR agonists, primary screen, fluorescence, CHO-OTR cells, Fluo-8 calcium (AID 2435).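 Note: peak over basal fluorescence ratio from a 100 s FLIPR kinetic read.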 The note with it: Fluo-8 calcium fluorescence, at 3 µM, hits give high values, normalized: DMSO 0%, oxytocin 100%.
For the compound `c1ccc2c(CCN3CCNC[C@H]3Cc3cccc4ccccc34)cccc2c1`, the activation was 8.2% (inactive). Consider `CCOc1ncccc1C(=O)NCCc1ccc(OC)cc1`, for which the activation was -1.34% (inactive). Consider `CCOC(=O)CN(C)S(=O)(=O)c1ccc(-c2cc(C(=O)OC)sc2C(F)(F)F)cc1`, for which the activation is 1.32% (inactive). In the case of `Cc1ccc(NC(=O)CN(C)C(=O)c2cccc(S(=O)(=O)N3CCCC3)c2)cc1`, the activation is -1.01% (inactive). For `Cc1ccc(C)c(CN2CCC(CNC(=O)Nc3ccc(C)c(F)c3)CC2)c1`, the activation was 2.73% (inactive).

For the compound `Fc1ccc(NC(=S)N2CCc3[nH]c4ccccc4c3C2)cc1`, the activation is 4.05% (inactive). For `COc1ccc(C(=O)NC2CCN(C(=S)NCCc3ccccc3)CC2)cc1`, the activation was -0.97% (inactive). `Cc1ccc(S(=O)(=O)N2CCN(C(=O)Cc3sc(C)nc3-c3ccc(F)cc3)CC2)c(C)c1`: the activation is -2.3% (inactive).

Consider `CCCC(=O)NC(=S)Nc1ccc(CN2CCOCC2)cc1`, for which the activation is 1% (inactive).

On to `COC(=O)c1sc(-c2ccc(C(C)(C)C)cc2)cc1NC(=O)/C=C/C(=O)O`, for which the activation was 21.9% (active). For `CSc1ncccc1C(=O)Nc1cccc(S(=O)(=O)N2CCOCC2)c1`, the activation was 3.66% (inactive). Turning to `COc1ccc(-c2csc3ncnc(N4CCN(S(=O)(=O)c5ccccc5C#N)CC4)c23)cc1`, the activation was -0.22% (inactive). `CC1CCc2[nH]c3ccc(C(=O)N(C)CC(=O)Nc4cccc(F)c4)cc3c2C1` (stereo unspecified): the activation is 2.82% (inactive). To `O=C(NCc1ccccc1)C(c1ccccc1)N(C(=O)c1csnn1)c1ccc(F)cc1` (stereo unspecified) belongs 1.2% (inactive). On to `CSc1nnc(SCc2nc3sc(C(=O)O)c(C)c3c(=O)[nH]2)s1`, for which the activation was 6.08% (inactive). To `CCOC(=O)/C=c1\s/c(=C\c2ccc(C#N)cc2)c(=O)n1CC(=O)Nc1cccc(C)c1C` belongs 0.18% (inactive). Regarding `Cc1ccccc1NC(=S)NC(=O)Cc1ccc(Cl)cc1`, the activation was 28% (active). To `COc1cc(OC)c(N2CC(C(=O)Nc3cc(Cl)ccc3N3CCOCC3)CC2=O)cc1Cl` (stereo unspecified) belongs 10.6% (inactive); to `CCOc1ccc(Cn2nnc(C(=O)Nc3ccc(OC)cc3OC)c2N)cc1`, 25.1% (active). On to `CCc1nn(CCCC(=O)NC(C)c2ccccc2)c(=O)c2cc3occc3n12` (stereo unspecified), for which the activation is -0.99% (inactive). Turning to `Cn1c(C(=O)OC(C(=O)NC2CCCCC2)c2ccccn2)cc2sccc21` (stereo unspecified), the activation is -2.18% (inactive). On to `CC1CCN(CCC(=O)Nc2ccccc2)CC1`, for which the activation was -0.16% (inactive). Then `COc1ccc(C(C#N)N2N=C(C)CC2(C)C)cc1` (stereo unspecified), with 0.73% (inactive); and `CCOc1ccc(Cn2nnc(C(=O)NCc3ccccc3)c2N)cc1`, with 32% (active); and `O=C(NC1CC1)C1=C[C@H](c2c[nH]c3ccccc23)C[C@H](OCc2ccc(CO)cc2)O1`, with -0.84% (inactive). Turning to `COCCn1c(N)c(NCc2ccccc2)c(=O)[nH]c1=O`, the activation is 0.2% (inactive). Then `CC1=CC=CC2=N/C(=N\S(=O)(=O)c3ccc(F)cc3F)c3ccccc3CN12`, with -2.27% (inactive); and `CC(Oc1ccc2ccccc2c1)C(=O)NNC(=S)NC(=O)c1ccco1` (stereo unspecified), with 33.9% (active). Regarding `C=CCSc1nc2c(c(=O)[nH]c(=O)n2C)n1Cc1ccccc1`, the activation is -0.23% (inactive). For the compound `OCCCC1CCCCN1Cc1nc(Cc2ccccc2Cl)no1` (stereo unspecified), the activation was 1.04% (inactive). Take `CC1=CC2=NC(=O)/C(=C/c3coc4ccccc4c3=O)C(=N)N2O1`: the activation is 30.4% (active). As to `COc1cc(/C=C2/SC(=S)N(Cc3ccccc3)C2=O)cc(OC)c1O`, the activation is 23.8% (active). As to `Cc1c(CCOC(=O)CC23CC4CC(CC(C)(C4)C2)C3)sc[n+]1Cc1ccc([N+](=O)[O-])cc1`, the activation is -1.22% (inactive). Turning to `CCOc1cc(/C=C2/C(=N)N3OC(C)=CC3=NC2=O)ccc1OC`, the activation is -0.04% (inactive).

Consider `Cc1ccc(-c2nn(-c3ccccc3)cc2C(=O)NC2CCC(O)CC2)cc1` (stereo unspecified), for which the activation was 0.66% (inactive). With `N#C/C(=C/c1ccc(N2CCOCC2)o1)C(=O)N1CCOCC1`, the activation is 4.33% (inactive).

The record behind these values is PubChem BioAssay AID2435 (The Scripps Research Institute Molecular Screening Center, 2010).
